# Reference: the supplement of paper PMC12808144
# Tested on: Mel-DCC-11-R
# Assay: cell viability relative to DMSO control (fraction of DMSO control); higher = less cytotoxic, active = 0.8 or less
# Settings: 1 µM; 120 h; vemurafenib co-treatment 0 µM
# Protocol: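 Same 315-drug TargetMol library at 1 µM in duplicate, 120 h, ATPlite luminescence normalised to DMSO controls, on the vemurafenib-resistant subline Mel-DCC-11-R cultured alone or with 8 µM vemurafenib co-treatment (Mel-DCC-11-R + V).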
row,Compound,cell viability
1,CS(=O)(=O)OCCCCOS(C)(=O)=O [Busulfan],0.994 (inactive)
2,OC[C@H]1O[C@@H](n2cnc3c2NC=NC[C@H]3O)C[C@@H]1O [Pentostatin],0.905 (inactive)
3,O=c1[nH]c(=O)n([C@H]2C[C@H](O)[C@@H](CO)O2)cc1/C=C/Br [Brivudine],0.809 (inactive)
4,O=c1cc[nH]c(=O)[nH]1 [Uracil],0.875 (inactive)
5,CCc1c2c(nc3ccc(OC(=O)N4CCC(N5CCCCC5)CC4)cc13)-c1cc3c(c(=O)n1C2)COC(=O)[C@]3(O)CC.Cl.O.O.O [Irinotecan hydrochloride trihydrate],1.32 (inactive)
6,CC/C(=C(\c1ccccc1)c1ccc(OCCN(C)C)cc1)c1ccccc1.O=C(O)CC(O)(CC(=O)O)C(=O)O [Tamoxifen Z-isomer citrate],0.873 (inactive)
7,CN(C)C/C=C/C(=O)Nc1cc2c(Nc3ccc(F)c(Cl)c3)ncnc2cc1O[C@H]1CCOC1 [Afatinib],1.09 (inactive)
8,COc1cc2c(Oc3ccc4[nH]c(C)cc4c3F)ncnc2cc1OCCCN1CCCC1 [Cediranib],0.853 (inactive)
9,Cl.Cl.O=C1c2c(O)ccc(O)c2C(=O)c2c(NCCNCCO)ccc(NCCNCCO)c21 [Mitoxantrone hydrochloride],1.14 (inactive)
10,Cc1ccc(=O)n(-c2ccccc2)c1 [Pirfenidone],1.03 (inactive)
11,CCCS(=O)(=O)Nc1ccc(F)c(C(=O)c2c[nH]c3ncc(-c4ccc(Cl)cc4)cc23)c1F [Vemurafenib],0.991 (inactive)
12,CC(=O)O.CC(C)C[C@H](NC(=O)[C@@H](COC(C)(C)C)NC(=O)[C@H](Cc1ccc(O)cc1)NC(=O)[C@H](CO)NC(=O)[C@H](Cc1c[nH]c2ccccc12)NC(=O)[C@H](Cc1cnc[nH]1)NC(=O)[C@@H]1CCC(=O)N1)C(=O)N[C@@H](CCCN=C(N)N)C(=O)N1CCC[C@H]1C(=O)NNC(N)=O [Goserelin acetate],0.927 (inactive)
13,Cc1nc(Nc2ncc(C(=O)Nc3c(C)cccc3Cl)s2)cc(N2CCN(CCO)CC2)n1 [Dasatinib],1.59 (inactive)
14,CN(C)C/C=C/C(=O)Nc1cc2c(Nc3ccc(F)c(Cl)c3)ncnc2cc1O[C@H]1CCOC1.O=C(O)/C=C\C(=O)O.O=C(O)/C=C\C(=O)O [Afatinib Dimaleate],1.03 (inactive)
15,CC(=O)c1c(C)c2cnc(Nc3ccc(N4CCNCC4)cn3)nc2n(C2CCCC2)c1=O [Palbociclib],1.76 (inactive)
16,CCCCCOC(=O)Nc1nc(=O)n([C@@H]2O[C@H](C)[C@@H](O)[C@H]2O)cc1F [Capecitabine],1.04 (inactive)
17,Cc1c(C(=O)Nc2ccc(N3C[C@@H](C)O[C@@H](C)C3)nc2)cccc1-c1ccc(OC(F)(F)F)cc1 [Sonidegib],1.03 (inactive)
18,CS(=O)(=O)CCNCc1ccc(-c2ccc3ncnc(Nc4ccc(OCc5cccc(F)c5)c(Cl)c4)c3c2)o1.Cc1ccc(S(=O)(=O)O)cc1.Cc1ccc(S(=O)(=O)O)cc1 [Lapatinib Ditosylate],1.27 (inactive)
19,CN(C)CCCN1c2ccccc2Sc2ccc(Cl)cc21.Cl [Chlorpromazine hydrochloride],1.06 (inactive)
20,COc1cc2nccc(Oc3ccc(NC(=O)C4(C(=O)Nc5ccc(F)cc5)CC4)cc3)c2cc1OC [Cabozantinib],1.1 (inactive)

# Same assay, conditions: 1 µM; 120 h; vemurafenib co-treatment 8 µM
row,Compound,cell viability
1,CS(=O)(=O)OCCCCOS(C)(=O)=O [Busulfan],1.13 (inactive)
2,OC[C@H]1O[C@@H](n2cnc3c2NC=NC[C@H]3O)C[C@@H]1O [Pentostatin],1.2 (inactive)
3,O=c1[nH]c(=O)n([C@H]2C[C@H](O)[C@@H](CO)O2)cc1/C=C/Br [Brivudine],1.12 (inactive)
4,O=c1cc[nH]c(=O)[nH]1 [Uracil],1.01 (inactive)
5,CCc1c2c(nc3ccc(OC(=O)N4CCC(N5CCCCC5)CC4)cc13)-c1cc3c(c(=O)n1C2)COC(=O)[C@]3(O)CC.Cl.O.O.O [Irinotecan hydrochloride trihydrate],0.937 (inactive)
6,CC/C(=C(\c1ccccc1)c1ccc(OCCN(C)C)cc1)c1ccccc1.O=C(O)CC(O)(CC(=O)O)C(=O)O [Tamoxifen Z-isomer citrate],1.16 (inactive)
7,CN(C)C/C=C/C(=O)Nc1cc2c(Nc3ccc(F)c(Cl)c3)ncnc2cc1O[C@H]1CCOC1 [Afatinib],0.792 (active)
8,COc1cc2c(Oc3ccc4[nH]c(C)cc4c3F)ncnc2cc1OCCCN1CCCC1 [Cediranib],0.728 (active)
9,Cl.Cl.O=C1c2c(O)ccc(O)c2C(=O)c2c(NCCNCCO)ccc(NCCNCCO)c21 [Mitoxantrone hydrochloride],0.477 (active)
10,Cc1ccc(=O)n(-c2ccccc2)c1 [Pirfenidone],1.1 (inactive)
11,CCCS(=O)(=O)Nc1ccc(F)c(C(=O)c2c[nH]c3ncc(-c4ccc(Cl)cc4)cc23)c1F [Vemurafenib],0.905 (inactive)
12,CC(=O)O.CC(C)C[C@H](NC(=O)[C@@H](COC(C)(C)C)NC(=O)[C@H](Cc1ccc(O)cc1)NC(=O)[C@H](CO)NC(=O)[C@H](Cc1c[nH]c2ccccc12)NC(=O)[C@H](Cc1cnc[nH]1)NC(=O)[C@@H]1CCC(=O)N1)C(=O)N[C@@H](CCCN=C(N)N)C(=O)N1CCC[C@H]1C(=O)NNC(N)=O [Goserelin acetate],1.13 (inactive)
13,Cc1nc(Nc2ncc(C(=O)Nc3c(C)cccc3Cl)s2)cc(N2CCN(CCO)CC2)n1 [Dasatinib],1.58 (inactive)
14,CN(C)C/C=C/C(=O)Nc1cc2c(Nc3ccc(F)c(Cl)c3)ncnc2cc1O[C@H]1CCOC1.O=C(O)/C=C\C(=O)O.O=C(O)/C=C\C(=O)O [Afatinib Dimaleate],0.766 (active)
15,CC(=O)c1c(C)c2cnc(Nc3ccc(N4CCNCC4)cn3)nc2n(C2CCCC2)c1=O [Palbociclib],1.15 (inactive)
16,CCCCCOC(=O)Nc1nc(=O)n([C@@H]2O[C@H](C)[C@@H](O)[C@H]2O)cc1F [Capecitabine],1.11 (inactive)
17,Cc1c(C(=O)Nc2ccc(N3C[C@@H](C)O[C@@H](C)C3)nc2)cccc1-c1ccc(OC(F)(F)F)cc1 [Sonidegib],1.2 (inactive)
18,CS(=O)(=O)CCNCc1ccc(-c2ccc3ncnc(Nc4ccc(OCc5cccc(F)c5)c(Cl)c4)c3c2)o1.Cc1ccc(S(=O)(=O)O)cc1.Cc1ccc(S(=O)(=O)O)cc1 [Lapatinib Ditosylate],0.885 (inactive)
19,CN(C)CCCN1c2ccccc2Sc2ccc(Cl)cc21.Cl [Chlorpromazine hydrochloride],1.11 (inactive)
20,COc1cc2nccc(Oc3ccc(NC(=O)C4(C(=O)Nc5ccc(F)cc5)CC4)cc3)c2cc1OC [Cabozantinib],0.427 (active)
